An excerpt weighted towards active compounds, which were near 10% of everything screened.
Gal4-VP16 FLuc = inhibits Gal4-VP16 luciferase reporter, ROR gamma counter-screen; 3.5% of 310,000 active; Drosophila S2 Gal4-VP16 UAS-luciferase, luminescence, 20 h; Potency, µM (top dose mostly 53.6 µM), without a hit: at the highest dose activity, negative = inhibition, usual class: inhibitors;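 also: Gal4-VP16 expression switched on by copper sulfate through the metallothionein promoter; % is scaled to controls: 0 for no effect and ±100 for the full control effect; nearly all actives have a fitted effect of over 50% in size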
KB-3-1 tox = kills parental KB-3-1 adenocarcinoma cells; KB-3-1 viability, CellTiter-Glo ATP luminescence, 72 h; 1.4% of 400,000 active; Potency, µM (series often up to 46.1 µM), actives largely listed as cytotoxic; also: % is scaled to controls: 0 for no effect and ±100 for the full control effect; nearly all actives have a fitted effect of over 60% in size
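Using CellTiter-Glo luminescence, growth of non-resistant KB-3-1 adenocarcinoma cells is assessed 72 h after pin-tool compound addition at 37 °C. Normalized responses across the concentration series yield fitted curves.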
RORg inh = inhibitors of mouse ROR gamma transcriptional activity; P51450; Drosophila S2 Gal4-RORgamma UAS-luciferase reporter, 20 h; Potency, µM (highest dose often 53.6 µM), inactives show at the top dose activity change, negative = inhibition, hits mostly inhibitors; 5.4% of 310,000 active; AID 2551; also: % is scaled to controls: 0 for no effect and ±100 for the full control effect; nearly all actives have a fitted effect of over 60% in size
Target sequence (P51450 whole entry, looked up, the tested form may be a part): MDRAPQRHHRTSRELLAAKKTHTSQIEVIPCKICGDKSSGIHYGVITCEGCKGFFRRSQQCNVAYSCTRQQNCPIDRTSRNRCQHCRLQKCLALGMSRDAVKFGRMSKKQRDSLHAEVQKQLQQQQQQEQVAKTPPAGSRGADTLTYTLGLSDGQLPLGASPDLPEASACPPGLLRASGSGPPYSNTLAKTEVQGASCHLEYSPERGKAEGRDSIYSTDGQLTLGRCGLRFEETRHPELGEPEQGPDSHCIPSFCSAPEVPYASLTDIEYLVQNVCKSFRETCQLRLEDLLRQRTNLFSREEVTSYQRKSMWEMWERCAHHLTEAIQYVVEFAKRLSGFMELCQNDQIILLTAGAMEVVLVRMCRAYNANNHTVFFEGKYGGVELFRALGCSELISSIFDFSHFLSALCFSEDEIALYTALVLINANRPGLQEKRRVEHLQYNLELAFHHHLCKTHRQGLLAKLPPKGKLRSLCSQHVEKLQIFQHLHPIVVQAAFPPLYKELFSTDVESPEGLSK
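Stably transfected Drosophila Schneider cells are the test system, with ROR gamma fused to Gal4 and luciferase under UAS control; luminescence is read after 20 hr of 700 uM copper sulfate induction at ambient temperature.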
KB-V1 MDR tox = KB-V1 MDR subline cytotoxicity. KB-V1 MDR cells viability, CellTiter-Glo, 72 h. Potency, µM (doses to about 46.1 µM), hits mostly cytotoxic. 3.4% of 400,000 active. AID 1347076; also: % is scaled to controls: 0 for no effect and ±100 for the full control effect; nearly all actives have a fitted effect of over 60% in size
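In this primary screen, KB-V1 cells overexpressing P-gp are incubated with library compounds (lowest to highest concentration) for 72 h at 37 degrees C before a luminescent ATP viability read.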
SW480 rereplic = inducers of DNA re-replication in SW480 colon cancer cells; SW480 DNA re-replication, Hoechst DNA content imaging, 48 h; Potency, µM (top dose mostly 46.1 µM), without a hit: at the top dose re-replication activation, hits mostly activators; 1.8% of 340,000 active; also: % of control where 0% means no effect; nearly all actives have a fitted effect of over 55% in size
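Treated cells incubate 48 hr (37 C, 5% CO2), are stained 40 min with Hoechst, and nuclear fluorescence is enumerated; a rise in nuclei with high DNA signal marks re-replication.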
MCF10A rereplic = DNA re-replication induction in MCF 10a cells | MCF 10A DNA re-replication, Hoechst nuclear intensity, 48 h | Potency, µM (titrated, usually from 46.1 µM), without a hit: top-dose activity, positive = re-replication, actives largely listed as activators | 2.9% of 350,000 active | AID 624296; also: % of control where 0% means no effect; nearly all actives have a fitted effect of over 50% in size
Starred values were filed as active, the others as inactive; i = inactive; ? = inconclusive; . = no result shown; ! = not active in a repeat; [ ] = another dose, or the depositor's remark. Calls follow the shape of the dose curve; as a rule, active = well fitted curve in the direction sought with a large enough effect; inconclusive = small, poorly fitted or top-dose-only effect, or another doubt; inactive = no such curve, though single readings can be large; an effect the other way counts as inactive or inconclusive. Potency is read from the fitted curve at half-maximal effect.

SMILES | Gal4-VP16 FLuc | KB-3-1 tox | RORg inh | KB-V1 MDR tox | SW480 rereplic | MCF10A rereplic
CCC(=O)Nc1c(C#N)c2nc3ccccc3nc2n1-c1ccc(C)cc1 | . | i | . | ? | ? | 23.1µM*
Cc1ccc(-n2c(-c3nn(C)cc3Cl)n[nH]c2=S)cc1 | -18.7% | i | ? | i | -0.7% | 7.2%
CCc1ccccc1N(CC(=O)NCCc1ccccc1)C(=O)CCC(=O)Nc1ccccn1 | -4.6% | i | ? | ? | 11.6% | 0.3%
COC1CCCN(C(=O)c2ccc3oc(Cc4ccc(Cl)cc4)nc3c2)C1 (stereo unspecified) | -8.0% | i | 32.7% | 2.59µM* | -5.0% | 8.5%
O=C(O)COc1ccccc1/C=C1\C(=O)Nc2ccc(Br)cc21 | -4.8% | i | 0.0% | i | -7.5% | -15.9%
COc1cccc(/C=N/Nc2cc(-n3nc(C)cc3-c3ccccc3)ncn2)c1O | 1µM* | ? | ? | ? | ? | 3.66µM*
COc1ccc(C)cc1-n1c(C)cc(C=O)c1C | 1.4% | i | -8.0% | i | 10.1% | -2.4%
Cc1cccc(NC(=S)N/N=C/C(C)c2ccccc2)c1C (stereo unspecified) | 7.94µM* | ? | 1.26µM* | i | 27.1% | -0.7%
NC1=NC(c2ccc(Cl)cc2)C(C(=O)c2ccccc2)N1 (stereo unspecified) | -4.0% | ? | -5.9% | i | ? | 5.8µM*
CCCC(O)c1nc2ccccc2n1CCCOc1ccc(Cl)cc1 (stereo unspecified) | . | i | . | i | . | .
Cc1cc(C)n(-c2nc(Nc3ccccc3)nc(-n3nc(C)cc3C)n2)n1 | -12.6% | i | -36.4% | i | -9.8% | 4.6%
O=C1NC(=S)S/C1=C\C=C\c1ccc([N+](=O)[O-])o1 | 4.47µM* | ? | 5.62µM* | 4.11µM* | ? | 30.0%
CCCCn1nnnc1C(c1ccccc1)N1CCN(c2cc(C)ccc2C)CC1 (stereo unspecified) | . | i | . | ? | . | .
Cc1cc(C)cc(NC(=S)N2CCCC2)c1 | ? | i | 12.6µM* | ? | -0.7% | 0.4%
Cc1onc(-c2ccccc2Cl)c1C(=O)OCC(=O)N1CCC(C)CC1 | . | i | . | i | -0.7% | -0.1%
Cc1ccc(NC(=O)NCc2nc3ccccc3n2C)cc1 | 7.5% | i | -36.3% | i | 20.6µM* | ?
COc1ccc(CNC(=O)/C(C)=C\C(=O)O)cc1 | 10µM* | i | 5.62µM* | i | -3.7% | 2.4%
CSc1ccc(CNC(=O)CCn2ccc3cc(S(=O)(=O)N4CCC(C)CC4)ccc32)cc1 | . | i | . | i | . | .
C[C@@H](C[C@@H](O)[C@H](O)C(C)(C)O)[C@@H]1CC[C@]2(C)C3=CC[C@H]4C(C)(C)C(=O)CC[C@]4(C)[C@H]3CC[C@@]12C | ? | ? | 4.47µM* | ? | 2.1% | ?
Cc1ccc(-n2c(-c3cc(C)n(C)n3)n[nH]c2=S)cc1 | -2.2% | i | 11.2µM* | i | -6.2% | 0.1%
COc1ccc(NC(=S)Nc2cnc3ccccc3c2)c(OC)c1 | -8.2% | ? | 11.2µM* | i | -28.5% | -2.5%
CN(C)c1ccc(-n2cccc2/C=C/[N+](=O)[O-])cc1 | -6.4%[10 µM] | ? | 11.2µM* | ? | 14.2% | ?
COc1cc(-c2cnc3c(NC=O)cc(-c4ccc(S(C)(=O)=O)cc4)cn23)cc(OC)c1OC | . | ? | . | i | . | .
CCOc1ccc(S(=O)(=O)N(CC(=O)N/N=C/c2cccs2)c2ccc(C)cc2)cc1 | -1.6% | i | -17.6% | 23.1µM* | -4.2% | 4.5%
Nc1ncnc(N2CCOCC2)c1N | -7.3% | i | 7.7% | i | 20.6µM* | 0.7%
SMILES | Gal4-VP16 FLuc | KB-3-1 tox | RORg inh | KB-V1 MDR tox | SW480 rereplic | MCF10A rereplic
O=C(Nc1ncc(Cc2ccc(Cl)cc2Cl)s1)c1ccc([N+](=O)[O-])cc1 | 3.55µM* | 5.8µM* | 2.24µM* | ? | -119.4% | 2.4%
O=C(c1cnccn1)N1CCC2(CC1)CCN(C(c1ccccc1)c1ccccc1)CC2 | -11.6% | . | -14.4% | . | . | .
CCCCCn1c(-c2ccc(OC)c(OC)c2)nc2ccccc21 | . | i | . | i | . | .
COC(=O)Nc1ccc(SCC(=O)c2cccc([N+](=O)[O-])c2)cc1 | -9.4% | i | -17.9% | i | ? | 23.1µM*
O=C(COC(=O)/C=C/c1cccc(C(F)(F)F)c1)NCc1ccco1 | . | i | . | i | -89.7% | 1.1%
CN(C)CCN[C@H]1CCC2C3CC=C4C[C@@H](O)CC[C@]4(C)C3CC[C@@]21C (stereo partly specified) | . | i | . | i | ? | 20.6µM*
Oc1c(C(c2ccccc2)N2CCCCC2)sc2ncnn12 (stereo unspecified) | -2.7% | i | 7.94µM* | i | -10.2% | 4.3%
Cc1nn(C)c(C)c1CN(C)C(=O)c1cnn2c1NC(c1ccccc1)CC2C(F)(F)F (stereo unspecified) | -4.4% | i | 17.7% | ? | 3.8% | 0.8%
Cc1cnn(C(=S)NCc2ccc(Cl)cc2)c1 | 7.08µM* | i | 6.31µM* | ? | ? | -0.4%
CN(C)c1ncnc2ccc(-c3ccccc3C(F)(F)F)cc12 | -9.3% | . | -7.1% | . | . | .
O=S(=O)(c1ccccc1)N1N=C(c2ccc(O)cc2)CC1c1ccco1 (stereo unspecified) | 20µM* | i | -19.7% | i | 3.6% | -23.4%
C=CCn1c(N)c(C(=O)OC(C)(C)C)c2nc3ccccc3nc21 | 1.3% | i | -24.9% | i | ? | ?
Cc1nc(SCc2cc(=O)c3cccc(F)c3[nH]2)n[nH]1 | . | i | . | i | . | .
O=C(c1cnccn1)N1CCC2(CC1)CCN(c1cccc(-c3ccccc3)c1)CC2 | -19.4% | . | ? | . | . | .
COc1cccc(C(O)c2nc(-c3cncnc3)cs2)c1 (stereo unspecified) | . | i | . | i | . | .
CCOC(=O)N1CCN(C(=O)C(C)N(c2ccccc2)S(C)(=O)=O)CC1 (stereo unspecified) | -4.5% | i | 12.0% | i | 8.0% | -43.3%
CCOC(=O)c1c(C)cc2c(CO)n[nH]c(=O)c2c1C | . | i | . | 0.82µM* | . | .
Cc1c(C(=O)N(Cc2ccco2)Cc2ccccc2Cl)oc2ccc(F)cc12 | . | i | . | i | . | .
CN1CCN(c2ncnc3c2ncn3[C@H]2CN(Cc3ccc(-c4ccccc4)cc3)C[C@@H](CO)O2)CC1 | . | i | . | i | . | .

Assay outcomes from PubChem BioAssay.
